Measured values published in the supplement of paper PMC11732987, “Enantioselective OTUD7B fragment discovery through chemoproteomics screening and high-throughput optimisation” (Communications Chemistry, 2025).

Columns and labels:
Assay in all cases: log2 ratio of Biotin-Ahx-Ub-VS probe labelling (fragment/DMSO); higher = less target engagement (more negative = stronger competition), active = hit call of the paper (q ≤ 0.05, log2 ratio ≤ -1)
Settings in all cases: compound concentration: 200 uM; treatment time: 3 h
USP34 = USP34 (UniProt Q70CQ2)
How it was run: (§1)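 The table lists average log2 ratios of fragment over vehicle, from an unpaired t-test on global-median-normalised Spectronaut label-free quantities. Proteins with ≥2 unique peptides were used. Samples were HEK293T lysate (495 µg) treated in triplicate with fragment at 200 µM or vehicle for 3 h, then with Biotin-Ahx-Ub-VS (0.5 µM final) for 1 h, with labelled DUBs NeutrAvidin-enriched and run by diaPASEF LC-MS/MS.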

USP36 = target: T1, USP36 (UniProt Q9P275)
T1 sequence (whole entry): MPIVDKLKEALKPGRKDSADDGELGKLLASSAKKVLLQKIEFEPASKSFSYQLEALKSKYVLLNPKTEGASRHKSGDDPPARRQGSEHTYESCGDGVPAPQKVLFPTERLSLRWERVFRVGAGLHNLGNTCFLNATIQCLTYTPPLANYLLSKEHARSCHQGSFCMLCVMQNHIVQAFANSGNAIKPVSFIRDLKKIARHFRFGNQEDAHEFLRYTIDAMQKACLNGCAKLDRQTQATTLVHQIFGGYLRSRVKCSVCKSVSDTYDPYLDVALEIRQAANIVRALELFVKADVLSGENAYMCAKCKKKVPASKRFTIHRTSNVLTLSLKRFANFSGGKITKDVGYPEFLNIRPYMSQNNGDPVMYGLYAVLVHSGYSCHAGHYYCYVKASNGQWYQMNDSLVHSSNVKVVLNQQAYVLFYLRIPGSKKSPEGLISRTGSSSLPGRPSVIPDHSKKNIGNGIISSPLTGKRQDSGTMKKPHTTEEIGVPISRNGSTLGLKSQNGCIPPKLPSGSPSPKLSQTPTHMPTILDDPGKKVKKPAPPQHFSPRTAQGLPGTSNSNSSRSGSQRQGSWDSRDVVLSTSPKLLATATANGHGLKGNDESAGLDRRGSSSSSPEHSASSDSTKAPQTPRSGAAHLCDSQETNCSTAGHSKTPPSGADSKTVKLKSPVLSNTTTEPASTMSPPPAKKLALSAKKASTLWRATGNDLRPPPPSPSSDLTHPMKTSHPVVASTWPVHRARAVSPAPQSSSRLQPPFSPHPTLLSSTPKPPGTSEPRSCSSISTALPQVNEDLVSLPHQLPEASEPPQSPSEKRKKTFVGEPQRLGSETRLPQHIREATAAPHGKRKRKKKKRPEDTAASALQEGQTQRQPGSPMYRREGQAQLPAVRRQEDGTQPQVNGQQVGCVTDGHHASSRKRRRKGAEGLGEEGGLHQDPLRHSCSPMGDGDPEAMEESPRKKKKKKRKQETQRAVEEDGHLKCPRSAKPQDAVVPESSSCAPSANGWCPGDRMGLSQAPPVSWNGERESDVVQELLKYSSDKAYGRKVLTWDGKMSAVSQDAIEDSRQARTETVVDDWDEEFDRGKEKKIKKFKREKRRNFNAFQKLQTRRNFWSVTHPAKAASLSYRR
How it was run: as §1

USP38 = target: T2, USP38 (UniProt Q8NB14)
T2 sequence (whole entry): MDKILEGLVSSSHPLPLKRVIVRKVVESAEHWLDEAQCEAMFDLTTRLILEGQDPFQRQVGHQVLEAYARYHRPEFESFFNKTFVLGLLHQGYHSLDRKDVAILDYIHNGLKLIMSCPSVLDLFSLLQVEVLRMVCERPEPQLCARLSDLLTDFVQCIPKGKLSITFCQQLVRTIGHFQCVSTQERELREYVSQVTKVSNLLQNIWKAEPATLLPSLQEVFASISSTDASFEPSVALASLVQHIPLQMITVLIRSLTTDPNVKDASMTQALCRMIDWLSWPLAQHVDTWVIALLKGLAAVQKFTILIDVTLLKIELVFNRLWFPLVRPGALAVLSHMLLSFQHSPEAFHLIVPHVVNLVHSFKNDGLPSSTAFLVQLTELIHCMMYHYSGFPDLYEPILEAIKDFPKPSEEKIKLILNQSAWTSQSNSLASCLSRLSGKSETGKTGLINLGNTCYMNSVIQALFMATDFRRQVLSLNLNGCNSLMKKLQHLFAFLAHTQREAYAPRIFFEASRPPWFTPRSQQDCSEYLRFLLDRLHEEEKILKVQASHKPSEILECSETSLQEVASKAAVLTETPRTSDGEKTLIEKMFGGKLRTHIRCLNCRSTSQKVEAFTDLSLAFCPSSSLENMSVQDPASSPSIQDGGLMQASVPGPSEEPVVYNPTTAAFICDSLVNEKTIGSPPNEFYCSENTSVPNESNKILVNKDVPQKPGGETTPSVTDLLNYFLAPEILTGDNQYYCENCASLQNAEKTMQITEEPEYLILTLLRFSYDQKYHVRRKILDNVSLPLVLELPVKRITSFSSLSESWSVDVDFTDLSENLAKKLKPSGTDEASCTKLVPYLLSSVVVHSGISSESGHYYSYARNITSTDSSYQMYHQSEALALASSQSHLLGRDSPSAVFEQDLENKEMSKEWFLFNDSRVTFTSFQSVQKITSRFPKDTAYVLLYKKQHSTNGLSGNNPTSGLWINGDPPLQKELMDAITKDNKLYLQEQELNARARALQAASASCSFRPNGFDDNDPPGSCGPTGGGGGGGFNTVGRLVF
How it was run: as §1

USP39 = target: T3, USP39 (UniProt Q53GS9)
T3 sequence (whole entry): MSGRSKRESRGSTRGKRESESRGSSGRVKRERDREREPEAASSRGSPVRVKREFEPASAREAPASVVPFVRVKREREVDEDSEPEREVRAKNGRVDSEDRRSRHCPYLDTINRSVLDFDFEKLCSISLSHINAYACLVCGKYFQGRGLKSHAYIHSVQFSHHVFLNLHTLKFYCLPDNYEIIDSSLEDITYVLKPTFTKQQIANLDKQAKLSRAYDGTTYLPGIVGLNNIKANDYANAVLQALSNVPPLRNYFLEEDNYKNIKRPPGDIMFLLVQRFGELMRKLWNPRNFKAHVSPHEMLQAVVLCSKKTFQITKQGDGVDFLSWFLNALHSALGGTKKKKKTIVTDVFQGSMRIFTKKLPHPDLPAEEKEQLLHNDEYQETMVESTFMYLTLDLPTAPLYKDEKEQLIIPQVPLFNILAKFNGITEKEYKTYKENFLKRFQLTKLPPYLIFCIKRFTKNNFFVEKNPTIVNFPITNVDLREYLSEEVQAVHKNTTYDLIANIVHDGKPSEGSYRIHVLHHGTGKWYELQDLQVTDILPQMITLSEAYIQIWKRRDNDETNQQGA
How it was run: as §1

USP4 = target: T4, USP4 (UniProt Q13107)
T4 sequence (whole entry): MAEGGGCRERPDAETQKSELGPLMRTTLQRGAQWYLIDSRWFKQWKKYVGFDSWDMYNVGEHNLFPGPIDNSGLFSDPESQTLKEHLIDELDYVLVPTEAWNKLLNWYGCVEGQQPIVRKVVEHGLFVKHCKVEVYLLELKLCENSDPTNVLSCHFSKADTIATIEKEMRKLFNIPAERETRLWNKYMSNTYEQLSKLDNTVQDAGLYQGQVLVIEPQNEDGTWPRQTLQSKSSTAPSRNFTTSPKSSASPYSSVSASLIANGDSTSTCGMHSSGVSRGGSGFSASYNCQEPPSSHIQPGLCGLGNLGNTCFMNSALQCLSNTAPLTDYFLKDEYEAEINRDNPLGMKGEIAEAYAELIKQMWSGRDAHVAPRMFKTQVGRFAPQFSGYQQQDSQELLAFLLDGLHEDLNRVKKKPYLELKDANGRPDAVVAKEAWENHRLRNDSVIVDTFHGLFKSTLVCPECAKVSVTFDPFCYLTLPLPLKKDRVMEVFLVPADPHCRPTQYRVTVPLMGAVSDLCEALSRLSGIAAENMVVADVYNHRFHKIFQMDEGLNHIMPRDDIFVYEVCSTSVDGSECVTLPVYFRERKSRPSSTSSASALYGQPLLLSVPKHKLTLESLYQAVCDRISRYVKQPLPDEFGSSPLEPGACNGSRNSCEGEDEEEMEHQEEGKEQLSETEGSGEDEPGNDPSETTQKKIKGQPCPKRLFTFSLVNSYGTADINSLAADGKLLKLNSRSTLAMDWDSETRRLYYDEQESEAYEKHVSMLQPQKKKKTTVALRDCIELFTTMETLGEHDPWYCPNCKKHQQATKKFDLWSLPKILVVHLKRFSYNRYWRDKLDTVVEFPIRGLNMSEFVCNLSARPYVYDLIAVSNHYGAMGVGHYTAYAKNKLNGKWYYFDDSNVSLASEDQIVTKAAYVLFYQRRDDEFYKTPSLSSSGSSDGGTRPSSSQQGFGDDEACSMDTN
How it was run: as §1

Measured: log2 ratio of Biotin-Ahx-Ub-VS probe labelling

Sequence of USP34 (Q70CQ2 whole entry, the tested form may be a part): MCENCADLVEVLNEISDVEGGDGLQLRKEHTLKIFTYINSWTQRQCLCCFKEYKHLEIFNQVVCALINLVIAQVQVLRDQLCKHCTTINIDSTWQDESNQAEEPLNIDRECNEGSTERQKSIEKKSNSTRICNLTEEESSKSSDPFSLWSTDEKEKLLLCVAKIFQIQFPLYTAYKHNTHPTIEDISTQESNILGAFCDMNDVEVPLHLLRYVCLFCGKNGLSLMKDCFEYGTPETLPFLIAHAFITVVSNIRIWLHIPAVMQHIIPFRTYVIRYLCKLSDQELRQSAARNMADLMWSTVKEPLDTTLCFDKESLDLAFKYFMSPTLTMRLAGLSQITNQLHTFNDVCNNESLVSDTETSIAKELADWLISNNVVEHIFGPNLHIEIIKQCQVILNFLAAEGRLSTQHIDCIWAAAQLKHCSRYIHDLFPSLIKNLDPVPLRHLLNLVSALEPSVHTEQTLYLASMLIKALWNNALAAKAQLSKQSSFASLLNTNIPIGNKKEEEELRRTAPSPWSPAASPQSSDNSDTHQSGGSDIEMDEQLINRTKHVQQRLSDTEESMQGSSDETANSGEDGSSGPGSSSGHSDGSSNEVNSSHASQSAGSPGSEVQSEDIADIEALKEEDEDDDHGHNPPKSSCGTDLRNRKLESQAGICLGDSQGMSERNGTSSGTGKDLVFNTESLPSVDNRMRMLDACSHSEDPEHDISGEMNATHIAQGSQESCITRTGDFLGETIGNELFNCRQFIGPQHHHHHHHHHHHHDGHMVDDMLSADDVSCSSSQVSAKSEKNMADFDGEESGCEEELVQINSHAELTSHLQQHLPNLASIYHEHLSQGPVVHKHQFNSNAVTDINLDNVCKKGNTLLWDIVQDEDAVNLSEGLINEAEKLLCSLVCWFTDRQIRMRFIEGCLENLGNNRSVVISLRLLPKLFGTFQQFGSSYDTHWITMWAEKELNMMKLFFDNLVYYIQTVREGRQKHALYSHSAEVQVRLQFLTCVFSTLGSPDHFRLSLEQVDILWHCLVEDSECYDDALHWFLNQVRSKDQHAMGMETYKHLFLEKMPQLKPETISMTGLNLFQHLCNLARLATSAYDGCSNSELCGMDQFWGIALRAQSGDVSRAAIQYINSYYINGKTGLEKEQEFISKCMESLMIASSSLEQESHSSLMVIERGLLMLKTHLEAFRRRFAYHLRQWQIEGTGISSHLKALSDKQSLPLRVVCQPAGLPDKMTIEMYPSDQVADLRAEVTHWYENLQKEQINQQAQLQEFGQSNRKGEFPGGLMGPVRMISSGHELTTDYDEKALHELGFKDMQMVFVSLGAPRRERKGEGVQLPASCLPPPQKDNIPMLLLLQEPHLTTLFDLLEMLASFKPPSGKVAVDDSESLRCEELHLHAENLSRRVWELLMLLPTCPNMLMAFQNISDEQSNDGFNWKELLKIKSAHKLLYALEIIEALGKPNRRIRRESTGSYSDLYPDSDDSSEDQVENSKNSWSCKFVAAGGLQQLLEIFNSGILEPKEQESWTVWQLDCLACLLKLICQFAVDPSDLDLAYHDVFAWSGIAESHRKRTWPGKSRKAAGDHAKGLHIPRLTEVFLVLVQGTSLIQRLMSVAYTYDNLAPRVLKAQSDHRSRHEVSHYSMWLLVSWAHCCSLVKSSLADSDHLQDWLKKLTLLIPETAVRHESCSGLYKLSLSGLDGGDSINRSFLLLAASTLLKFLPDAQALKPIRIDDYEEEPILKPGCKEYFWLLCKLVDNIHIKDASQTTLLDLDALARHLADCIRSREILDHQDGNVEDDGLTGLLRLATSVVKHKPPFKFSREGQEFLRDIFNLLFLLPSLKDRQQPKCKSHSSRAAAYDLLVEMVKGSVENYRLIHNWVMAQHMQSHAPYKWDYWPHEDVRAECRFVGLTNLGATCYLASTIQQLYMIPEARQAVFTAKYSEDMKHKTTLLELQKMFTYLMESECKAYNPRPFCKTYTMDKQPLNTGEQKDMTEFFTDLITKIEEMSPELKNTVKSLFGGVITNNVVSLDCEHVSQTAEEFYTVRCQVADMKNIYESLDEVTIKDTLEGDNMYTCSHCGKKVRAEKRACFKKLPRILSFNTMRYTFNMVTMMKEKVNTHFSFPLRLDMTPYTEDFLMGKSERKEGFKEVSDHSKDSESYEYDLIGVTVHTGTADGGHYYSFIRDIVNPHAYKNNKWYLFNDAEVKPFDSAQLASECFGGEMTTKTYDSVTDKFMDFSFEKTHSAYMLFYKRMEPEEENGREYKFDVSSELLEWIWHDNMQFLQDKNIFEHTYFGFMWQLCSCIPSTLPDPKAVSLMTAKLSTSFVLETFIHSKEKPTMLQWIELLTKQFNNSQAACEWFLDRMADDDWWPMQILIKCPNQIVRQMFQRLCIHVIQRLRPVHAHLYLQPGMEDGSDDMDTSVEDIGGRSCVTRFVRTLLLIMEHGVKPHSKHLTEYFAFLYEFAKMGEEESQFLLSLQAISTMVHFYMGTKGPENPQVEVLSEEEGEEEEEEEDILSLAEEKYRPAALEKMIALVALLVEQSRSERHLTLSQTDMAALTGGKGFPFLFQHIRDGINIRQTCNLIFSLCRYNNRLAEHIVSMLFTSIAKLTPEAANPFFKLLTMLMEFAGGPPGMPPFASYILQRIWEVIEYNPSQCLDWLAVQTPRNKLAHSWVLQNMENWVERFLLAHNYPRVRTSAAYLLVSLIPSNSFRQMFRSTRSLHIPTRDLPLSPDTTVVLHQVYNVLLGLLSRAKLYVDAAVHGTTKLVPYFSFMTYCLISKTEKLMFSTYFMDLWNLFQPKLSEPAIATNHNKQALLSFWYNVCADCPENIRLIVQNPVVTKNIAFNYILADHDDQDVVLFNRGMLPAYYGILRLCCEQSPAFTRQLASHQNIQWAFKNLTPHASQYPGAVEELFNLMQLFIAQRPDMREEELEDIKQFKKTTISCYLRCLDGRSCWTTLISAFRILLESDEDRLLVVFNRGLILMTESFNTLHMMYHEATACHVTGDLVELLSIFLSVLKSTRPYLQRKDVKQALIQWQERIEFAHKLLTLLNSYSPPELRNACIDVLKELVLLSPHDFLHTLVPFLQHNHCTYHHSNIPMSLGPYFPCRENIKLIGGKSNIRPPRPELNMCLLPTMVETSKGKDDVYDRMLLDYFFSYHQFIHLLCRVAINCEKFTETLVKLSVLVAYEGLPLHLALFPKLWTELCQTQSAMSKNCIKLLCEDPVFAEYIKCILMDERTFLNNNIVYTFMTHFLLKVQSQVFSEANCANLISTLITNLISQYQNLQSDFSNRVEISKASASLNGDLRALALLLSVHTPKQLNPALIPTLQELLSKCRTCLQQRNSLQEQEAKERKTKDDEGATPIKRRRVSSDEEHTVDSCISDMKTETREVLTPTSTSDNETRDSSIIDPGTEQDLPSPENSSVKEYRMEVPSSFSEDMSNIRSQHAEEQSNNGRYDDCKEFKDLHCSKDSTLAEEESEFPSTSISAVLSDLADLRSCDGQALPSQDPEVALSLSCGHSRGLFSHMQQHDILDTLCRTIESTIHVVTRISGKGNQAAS

O=C(CCl)N1CCC(c2ccn[nH]2)C1 (stereo not given)
inactive: USP34 0.0363 | USP36 -0.353 | USP38 -0.148 | USP39 0.00596 | USP4 -0.113
